# Several values for one entry are separate records, joined by “and”; a condition that tells them apart may be missing. Equal values may be shown once. Inconclusive results are not listed. Where a call stands in place of a potency, no number is given. Activity calls are given as the source filed them. Unless noted, the call rests on the fitted dose curve; in most records, active means well fitted curve in the direction sought with a large enough effect; inconclusive means small, poorly fitted or top-dose-only effect, or another doubt; inactive means no such curve, though single readings can be large; an effect the other way counts as inactive or inconclusive.
# How the values were obtained:
# [1] = target: Estrogen receptor (Homo sapiens) (UniProt P03372); test: qHTS assay for small molecule antagonists of estrogen receptor alpha signaling (AID 588513; active means well fitted curve in the direction sought with a large enough effect in the signal ratio, with a control signal flat, not every such curve was filed as active; the % refers to the signal ratio)
# Estrogen receptor (Homo sapiens), sequence (P03372 whole entry, looked up): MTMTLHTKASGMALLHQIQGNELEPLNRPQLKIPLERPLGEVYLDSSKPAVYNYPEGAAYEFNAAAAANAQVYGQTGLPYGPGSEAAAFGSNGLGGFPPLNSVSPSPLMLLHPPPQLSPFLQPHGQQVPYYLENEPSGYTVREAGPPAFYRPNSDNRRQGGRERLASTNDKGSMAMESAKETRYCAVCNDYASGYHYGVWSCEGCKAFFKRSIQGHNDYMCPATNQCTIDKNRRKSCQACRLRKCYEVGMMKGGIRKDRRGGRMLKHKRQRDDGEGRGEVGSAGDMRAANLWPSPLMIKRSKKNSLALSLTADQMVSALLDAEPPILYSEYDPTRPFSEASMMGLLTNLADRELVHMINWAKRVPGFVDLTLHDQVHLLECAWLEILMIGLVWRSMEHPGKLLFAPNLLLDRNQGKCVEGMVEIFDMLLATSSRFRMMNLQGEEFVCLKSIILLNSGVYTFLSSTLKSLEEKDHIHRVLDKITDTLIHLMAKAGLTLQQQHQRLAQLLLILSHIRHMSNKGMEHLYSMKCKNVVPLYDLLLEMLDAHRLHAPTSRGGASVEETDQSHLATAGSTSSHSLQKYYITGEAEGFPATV
# Outline: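 Fluorescence from CCF4 substrate after 2 h at room temperature gave reporter activity; cells had been exposed to compound and 0.5nM 17-beta-estradiol for 18 h at 37 C. Hill-equation fitting yielded IC50 and maximal response.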
# [2] = target: Estrogen receptor (Homo sapiens) (UniProt P03372); test: qHTS assay for small molecule agonists of estrogen receptor alpha signaling (AID 588514; calls by dose curve; further: nearly all actives have a fitted effect of over 70% in size)
# Outline: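 Fluorescence from CCF4 cleavage reports ER-alpha-driven beta-lactamase expression in HEK 293 cells treated 18 hrs at 37 C. Data normalized to 17-beta-estradiol (20 nM) and DMSO, fitted to Hill equation.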
# [3] = qHTS assay for small molecule antagonists of peroxisome proliferator-activated receptor delta signaling (AID 588535); details: HEK293T PPARd-UAS-bla, beta-lactamase FRET ratio, 18 h; 460 nm channel;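 further: cells co-treated with a PPAR-delta agonist as stimulator during compound exposure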
# Outline: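 Compounds tested in titration on PPAR-delta-UAS-bla HEK293T cells grown in charcoal/dextran-stripped serum (2%); beta-lactamase activity read via CCF4 emission at 460 and 530 nm.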
# [4] = target: Mitogen-activated protein kinase 10 (Mus musculus) (UniProt Q61831); test: JNK3 AlphaScreen Assay (AID 530; active means well fitted curve in either direction with a large enough effect, not every such curve was filed as active;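 further: kinase came from lysate of stimulated human HepG2 cells; signal reports phosphorylation of biotinylated GST-cJun 1-79 at Ser73 with 10 µM ATP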)
# Outline: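 Biotinylated GST-cJun(1-79) served as substrate for JNK3 in HepG2 lysates stimulated with IL-1beta and TNF-alpha. ATP was 10 uM final, pH 7.6. Ser73 phosphorylation was quantified by AlphaScreen (680 nm excitation).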
# [5] = Cell Viability - NIH 3T3 (AID 541); details: NIH 3T3 cell viability, qHTS; activity change, negative = cytotoxicity: at 92.2 µM (top of the series);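 further: cells exposed to compound for 40 hours; nearly all actives have a fitted effect of over 25% in size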; further: potency means the concentration at half of the fitted maximal effect
# Outline: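 In this cytotoxicity screen, acute toxicity is scored as an ATP drop measured by CellTiter-Glo in NIH 3T3 fibroblasts following a 40 hr, 37 °C incubation with compound.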
# [6] = Cell Viability - Renal Proximal Tubule (AID 545); details: renal proximal tubule cells viability, primary cells of rat origin; activity change, negative = cytotoxicity: at 91.7 µM (top of the series);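 further: cells exposed to compound for 40 hours; nearly all actives have a fitted effect of over 40% in size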; further: potency means the concentration at half of the fitted maximal effect
# Outline: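 Luminescent ATP signal (CellTiter-Glo) served as the viability read-out after 40 hr compound exposure of freshly isolated rat proximal tubule cells at 37 °C. Concentration-dependent ATP loss was fitted with the Hill equation to give AC50.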
# [7] = Cell Viability - LYMP2-003 (AID 965);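 further: cells exposed to compounds for 24 h before reading; nearly all actives have a fitted effect of over 50% in size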; further: potency means the concentration at half of the fitted maximal effect
# Outline: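 Seed 2500 lymphoblastoid cells/well; incubate 5 hr, 37 C; add compounds; incubate 24 hr, 37 C; add CellTiter-Glo, 30 min RT; read luminescence. AC50 from Hill fit.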
# [8] = Cell Viability - LYMP2-021 (AID 974);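 further: compound exposure lasts 24 hours at 37 °C; nearly all actives have a fitted effect of over 55% in size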; further: potency means the concentration at half of the fitted maximal effect
# Outline: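 In qHTS format, compounds are tested against 2500 lymphoblastoid cells per well for 24 h; viable cell number is inferred from ATP-driven luciferase light, and Hill-equation fitting yields AC50 values.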
# [9] = Cell Viability - LYMP2-012 (AID 982);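 further: cellular ATP by luciferase luminescence where a drop means cytotoxicity; cells exposed to compound for one day before reading; nearly all actives have a fitted effect of over 55% in size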; further: potency means the concentration at half of the fitted maximal effect
# [10] = target: Peroxisome proliferator-activated receptor gamma (Homo sapiens) (UniProt P37231); test: qHTS assay for small molecule agonists of peroxisome proliferator-activated receptor gamma signaling (AID 588536; active means well fitted curve in the direction sought with a large enough effect in the signal ratio, with a control signal flat, not every such curve was filed as active; the % refers to the signal ratio)
# Peroxisome proliferator-activated receptor gamma (Homo sapiens), sequence (P37231 whole entry, looked up): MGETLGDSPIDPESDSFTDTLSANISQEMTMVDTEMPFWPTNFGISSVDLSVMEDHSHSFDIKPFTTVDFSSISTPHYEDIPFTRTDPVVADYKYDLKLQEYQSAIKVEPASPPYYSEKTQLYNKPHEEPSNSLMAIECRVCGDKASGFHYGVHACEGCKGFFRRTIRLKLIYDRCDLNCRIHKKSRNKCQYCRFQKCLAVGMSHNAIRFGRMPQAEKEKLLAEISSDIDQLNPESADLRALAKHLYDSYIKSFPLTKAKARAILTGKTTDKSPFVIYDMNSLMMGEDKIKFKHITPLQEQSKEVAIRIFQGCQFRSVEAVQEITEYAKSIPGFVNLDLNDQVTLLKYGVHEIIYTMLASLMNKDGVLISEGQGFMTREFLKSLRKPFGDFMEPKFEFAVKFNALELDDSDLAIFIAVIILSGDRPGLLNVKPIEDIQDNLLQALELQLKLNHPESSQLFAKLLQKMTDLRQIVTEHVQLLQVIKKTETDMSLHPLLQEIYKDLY
# Outline: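 Compound treatment: 16 h, 37 C, HEK293 GeneBLAzer cells. Detection: CCF4, 2 h RT. Values: Hill-fit EC50, efficacy as % of 2 uM rosiglitazone.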
# [11] = target: Vitamin D3 receptor (Homo sapiens) (UniProt P11473); test: qHTS assay for small molecule antagonists of vitamin D receptor signaling (AID 588541; calls by dose curve;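 further: receptor activated by calcitriol during compound treatment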)
# Vitamin D3 receptor (Homo sapiens), sequence (P11473 whole entry, looked up): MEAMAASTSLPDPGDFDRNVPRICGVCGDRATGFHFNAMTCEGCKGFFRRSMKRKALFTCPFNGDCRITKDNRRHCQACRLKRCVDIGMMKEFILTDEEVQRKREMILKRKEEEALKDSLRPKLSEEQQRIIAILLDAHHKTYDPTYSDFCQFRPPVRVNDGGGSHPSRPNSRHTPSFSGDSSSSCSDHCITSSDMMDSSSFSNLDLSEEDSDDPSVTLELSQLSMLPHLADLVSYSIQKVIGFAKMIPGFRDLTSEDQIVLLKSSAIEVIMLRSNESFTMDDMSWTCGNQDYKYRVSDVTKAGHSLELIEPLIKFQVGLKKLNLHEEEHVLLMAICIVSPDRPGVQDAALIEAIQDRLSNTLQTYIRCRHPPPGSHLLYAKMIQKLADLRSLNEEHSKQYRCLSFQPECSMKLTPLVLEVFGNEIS
# Outline: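 VDR-UAS-bla HEK293T cells (2000/well, 2% charcoal-stripped FBS) were treated with titrated compounds plus 1-alpha,25-dihydroxyvitamin D3 (50 nM or 3 nM final) for 16 h at 37 C. CCF4 beta-lactamase fluorescence was read; Hill fits gave IC50.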
# [12] = target: Retinoic acid receptor RXR-alpha (Homo sapiens) (UniProt P19793); test: qHTS assay for small molecule agonists of retinoid X receptor alpha signaling (AID 588544; calls by dose curve)
# Retinoic acid receptor RXR-alpha (Homo sapiens), sequence (P19793 whole entry, looked up): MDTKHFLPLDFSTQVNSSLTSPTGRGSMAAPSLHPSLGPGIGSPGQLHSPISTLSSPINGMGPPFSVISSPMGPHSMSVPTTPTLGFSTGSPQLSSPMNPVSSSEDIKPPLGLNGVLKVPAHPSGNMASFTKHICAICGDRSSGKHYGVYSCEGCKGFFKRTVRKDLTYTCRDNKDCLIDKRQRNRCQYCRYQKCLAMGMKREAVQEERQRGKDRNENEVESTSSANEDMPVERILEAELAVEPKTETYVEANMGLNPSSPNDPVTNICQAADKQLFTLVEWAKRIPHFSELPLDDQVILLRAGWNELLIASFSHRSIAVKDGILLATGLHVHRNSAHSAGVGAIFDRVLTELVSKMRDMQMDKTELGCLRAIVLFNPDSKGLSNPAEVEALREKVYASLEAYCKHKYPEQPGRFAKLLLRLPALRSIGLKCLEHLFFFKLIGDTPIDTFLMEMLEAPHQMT
# [13] = qHTS assay for small molecule agonists of the antioxidant response element (ARE) signaling pathway (AID 651741; active means well fitted activation curve with a large enough effect in the signal ratio; the % refers to the signal ratio; further: potency means the concentration at half of the fitted maximal effect)
# Outline: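 Beta-lactamase reporter expression driven by the antioxidant response element in HepG2 cells was detected by fluorescence with LiveBLAzer B/G FRET substrate (2 h, room temperature) following 16 h compound treatment at 37 C.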
# [14] = qHTS assay to identify small molecules that stimulate interleukin-8 (IL-8) secretion (AID 651758; active means well fitted activation curve with a large enough effect in the signal ratio; the % refers to the signal ratio; further: potency means the concentration at half of the fitted maximal effect)
# Outline: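 Quantitative HTS in THP-1 monocytic cells at 2000 cells per well, with 16 hrs compound incubation at 37 C. IL-8 in the medium was then quantified by HTRF immunoassay, read after 1-3 hrs at room temperature.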
# [15] = qHTS assay for small molecule agonists of the antioxidant response element (ARE) signaling pathway measured by Nrf2-dependant transcriptional activity - cell viability counter screen (AID 720653; active means well fitted curve in the direction sought with a large enough effect in the repeat runs; an effect the other way counts as inactive or inconclusive); details: ARE-bla HepG2 viability, CellTiter-Glo ATP luminescence, 16 h; max response: stronger effect = lower value
# Outline: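 ARE-bla HepG2 cells (2,000/well) rested 5 hrs at 37C/5% CO2, then exposed to compounds in DMSO for 16 hrs. Viability was read in the same wells as intracellular ATP by luminescence, 30 min at room temperature after reagent addition.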
# [16] = target: Glucocorticoid receptor (Homo sapiens) (UniProt P04150); test: qHTS assay for small molecule antagonists of glucocorticoid receptor signaling (AID 588533; active means well fitted inhibition curve with a large enough effect in the signal ratio, with a control signal flat, not every such curve was filed as active; the % refers to the signal ratio;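 further: cells stimulated with 2 nM dexamethasone as agonist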)
# Glucocorticoid receptor (Homo sapiens), sequence (P04150 whole entry, looked up): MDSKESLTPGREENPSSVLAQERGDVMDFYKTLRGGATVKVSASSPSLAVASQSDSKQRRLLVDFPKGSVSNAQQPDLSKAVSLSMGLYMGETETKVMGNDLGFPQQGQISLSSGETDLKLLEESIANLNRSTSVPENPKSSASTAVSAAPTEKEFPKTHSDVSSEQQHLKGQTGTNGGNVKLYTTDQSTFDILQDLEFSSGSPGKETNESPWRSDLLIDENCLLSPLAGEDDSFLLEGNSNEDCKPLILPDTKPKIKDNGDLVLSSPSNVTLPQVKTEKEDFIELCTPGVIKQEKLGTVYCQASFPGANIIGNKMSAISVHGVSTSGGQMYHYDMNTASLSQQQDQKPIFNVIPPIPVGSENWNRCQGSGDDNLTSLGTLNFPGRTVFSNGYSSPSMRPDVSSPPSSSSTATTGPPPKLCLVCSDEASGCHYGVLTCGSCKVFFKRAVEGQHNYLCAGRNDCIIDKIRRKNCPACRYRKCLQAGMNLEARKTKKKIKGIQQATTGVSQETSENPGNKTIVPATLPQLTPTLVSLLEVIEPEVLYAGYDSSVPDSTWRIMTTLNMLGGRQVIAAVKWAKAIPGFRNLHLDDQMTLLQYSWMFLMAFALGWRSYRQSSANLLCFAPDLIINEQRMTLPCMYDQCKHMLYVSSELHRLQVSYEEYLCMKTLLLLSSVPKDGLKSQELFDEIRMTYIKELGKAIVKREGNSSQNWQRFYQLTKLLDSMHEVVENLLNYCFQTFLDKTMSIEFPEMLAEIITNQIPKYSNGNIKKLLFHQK
# Outline: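 Antagonist-mode qHTS: compound titrations added to GRE-bla HeLa cells, then dexamethasone 2 nM final; 18 h, 37 C. CCF4 FRET fluorescence normalized to dexamethasone and DMSO; IC50 from Hill fit.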
# [17] = Cell Viability - N2a (AID 540); details: N2a mouse neuroblastoma cell viability; activity change, negative = cytotoxicity: at 92.2 µM (top of the series);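 further: cells exposed to compound for 40 h at 37 °C; nearly all actives have a fitted effect of over 45% in size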; further: potency means the concentration at half of the fitted maximal effect
# Outline: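 In this qHTS cytotoxicity screen, ATP-dependent luciferase luminescence reports viable N2a cells after a 40 hr compound exposure in complete culture medium. Potencies are AC50 values from standard Hill equation fits.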
# [18] = target: Bile acid receptor (Homo sapiens) (UniProt Q96RI1); test: qHTS assay for small molecule antagonists of farnesoid X receptor signaling (AID 588526; calls by dose curve)
# Bile acid receptor (Homo sapiens), sequence (Q96RI1 whole entry, looked up): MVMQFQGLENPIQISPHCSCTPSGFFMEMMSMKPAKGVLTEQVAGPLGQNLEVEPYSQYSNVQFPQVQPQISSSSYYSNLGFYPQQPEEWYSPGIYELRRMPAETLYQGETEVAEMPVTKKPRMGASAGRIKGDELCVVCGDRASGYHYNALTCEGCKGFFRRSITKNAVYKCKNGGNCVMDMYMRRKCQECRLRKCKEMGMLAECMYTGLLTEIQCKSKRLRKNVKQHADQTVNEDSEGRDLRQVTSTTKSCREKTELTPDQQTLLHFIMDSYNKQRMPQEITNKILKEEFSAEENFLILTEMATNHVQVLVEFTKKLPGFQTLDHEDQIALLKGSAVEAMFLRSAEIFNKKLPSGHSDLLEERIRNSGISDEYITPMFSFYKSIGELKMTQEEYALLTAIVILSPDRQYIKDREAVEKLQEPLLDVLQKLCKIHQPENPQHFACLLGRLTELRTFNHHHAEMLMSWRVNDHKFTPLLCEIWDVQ
# Outline: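 Concentration-response titrations were fitted to the Hill equation for half-maximal inhibition and maximal response, with data normalised to 50 uM chenodeoxycholic acid and DMSO control wells. Cells: FXR-UAS-bla HEK293T, dialyzed FBS.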
# [19] = target: Tumor necrosis factor (Homo sapiens) (UniProt P01375); test: qHTS assay to identify small molecules that stimulate Tumor Necrosis Factor-alpha (TNF-alpha) secretion (AID 651757; active means well fitted curve in the direction sought with a large enough effect in the signal ratio; the % refers to the signal ratio)
# Tumor necrosis factor (Homo sapiens), sequence (P01375 whole entry, looked up): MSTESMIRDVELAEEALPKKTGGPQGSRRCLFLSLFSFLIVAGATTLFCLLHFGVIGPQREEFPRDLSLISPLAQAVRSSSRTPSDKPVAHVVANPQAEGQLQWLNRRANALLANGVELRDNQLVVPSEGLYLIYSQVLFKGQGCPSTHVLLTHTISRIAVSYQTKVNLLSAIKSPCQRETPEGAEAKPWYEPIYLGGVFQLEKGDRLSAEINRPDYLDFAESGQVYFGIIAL
# Outline: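 Using 3000 THP-1 cells per well, compounds and controls were applied for 17 hrs at 37 C. Detection followed with two labeled anti-TNF-alpha antibodies (cryptate donor, XL665 acceptor) for 3 hr at room temperature, measured by TR-FRET.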
# [20] = target: Peroxisome proliferator-activated receptor gamma (Homo sapiens) (UniProt P37231); test: qHTS assay for small molecule antagonists of peroxisome proliferator-activated receptor gamma signaling (AID 588537; active means well fitted inhibition curve with a large enough effect in the signal ratio, with a control signal flat, not every such curve was filed as active; the % refers to the signal ratio; further: potency means the concentration at half of the fitted maximal effect)
# Outline: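 HEK293 cells, PPAR-gamma-UAS-bla, 3000/well. Pre-incubation 6-6.5 h, 37 C. Compound titration with rosiglitazone 50 nM final, 16 h. CCF4 dye, 2 h RT, dual-emission fluorescence.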
smiles,measurement,setting,value
Cc1cc(-c2ccc(N=Nc3cc(S(=O)(=O)O)c4ccccc4c3N)c(C)c2)ccc1N=Nc1cc(S(=O)(=O)O)c2ccccc2c1N,outcome,[1],inactive
same,Potency,[2],inactive
same,max response,[3],-39.2%
Nc1ccccc1O,Potency,[4],inactive
same,"activity change, negative = cytotoxicity",[5],-130% (active)
same,Potency,[6],inactive
same,Potency,[7],inactive
same,Potency,[8],inactive
same,Potency,[9],inactive
same,outcome,[1],inactive
same,Potency,[2],inactive
same,max response,[3],17.2%
same,outcome,[10],inactive
same,Potency,[11],inactive
same,Potency,[12],inactive
same,Potency,[13],13.3 µM (active)
same,Potency,[14],66.8 µM (active)
same,max response,[15],-24.7% (inactive)
O=C(OCC1CO1)C1CCCCC1C(=O)OCC1CO1 (stereo not drawn),Potency,[4],inactive
same,"activity change, negative = cytotoxicity",[5],-15% (inactive)
same,Potency,[6],inactive
same,Potency,[8],50.1 µM (active)
same,Potency,[16],inactive
same,Potency,[13],42.2 µM (active)
same,Potency,[14],66.8 µM (active)
same,max response,[15],4.68% (inactive)
CC(C)(C)C(=O)C1C(=O)c2ccccc2C1=O,"activity change, negative = cytotoxicity",[17],-83% (active)
same,Potency,[5],12.6 µM (active)
same,Potency,[6],inactive
same,Potency,[7],inactive
same,Potency,[8],inactive
same,outcome,[1],inactive
same,Potency,[2],inactive
same,Potency,[14],inactive
same,max response,[15],-24.2% (inactive)
O=C1c2ccccc2C(=O)C1(O)O,Potency,[4],inactive
same,"activity change, negative = cytotoxicity",[17],-94.6% (active)
same,Potency,[6],1.58 µM (active)
same,Potency,[7],50.1 µM (active)
same,outcome,[1],inactive
same,Potency,[2],inactive
same,Potency,[12],inactive
same,Potency,[13],66.8 µM (active)
same,max response,[15],-29.9% (inactive)
O=CC(=O)c1ccccc1,Potency,[4],inactive
same,Potency,[7],inactive
same,outcome,[1],inactive
same,Potency,[2],inactive
same,Potency,[16],inactive
same,max response,[3],7.18%
same,outcome,[10],inactive
same,Potency,[11],inactive
same,Potency,[14],inactive
same,max response,[15],-2.84% (inactive)
O=C(O)c1ccc([N+](=O)[O-])cc1,Potency,[4],inactive
same,"activity change, negative = cytotoxicity",[5],3.22% (inactive)
same,Potency,[6],inactive
same,Potency,[7],inactive
same,Potency,[8],inactive
same,Potency,[9],inactive
same,Potency,[18],inactive
same,Potency,[16],inactive
same,max response,[3],8.52%
same,Potency,[11],inactive
same,Potency,[13],inactive
same,Potency,[19],inactive
same,max response,[15],-7.35% (inactive) and -20.8% (inactive)
c1ccc(Nc2cccc3ccccc23)cc1,"activity change, negative = cytotoxicity",[5],-22.5% (inactive)
same,Potency,[6],inactive
same,max response,[3],27.2% and -10.4%
same,Potency,[12],inactive
same,Potency,[19],inactive
Nc1ccc(N)c(Cl)c1,Potency,[4],inactive
same,Potency,[5],31.6 µM (active)
same,Potency,[7],inactive
same,Potency,[9],inactive
same,Potency,[2],inactive
same,max response,[3],-6.58%
same,Potency,[13],23.7 µM (active)
same,max response,[15],24% (inactive)
S=C(NC1CCCCC1)NC1CCCCC1,Potency,[4],inactive
same,Potency,[17],31.6 µM (active)
same,Potency,[6],inactive
same,Potency,[7],inactive
same,outcome,[1],inactive
same,Potency,[2],inactive
same,max response,[3],-15.4%
same,outcome,[10],inactive
same,Potency,[20],inactive
same,Potency,[11],inactive
same,Potency,[13],66.8 µM (active)
Oc1cc2c(cc1O)[C@H]1c3ccc(O)c(O)c3OC[C@@]1(O)C2,"activity change, negative = cytotoxicity",[5],-89.3% (active)
same,Potency,[8],31.6 µM (active)
same,outcome,[1],inactive
same,Potency,[2],inactive
same,outcome,[10],inactive
same,Potency,[12],inactive
same,Potency,[13],66.8 µM (active)
same,max response,[15],-29.6% (inactive)
CN(C)c1ccc(C(=N)c2ccc(N(C)C)cc2)cc1,Potency,[4],inactive
same,Potency,[17],31.6 µM (active)
same,Potency,[9],39.8 µM (active)
same,outcome,[1],inactive
same,Potency,[16],inactive
same,Potency,[20],14.1 µM (active)
same,Potency,[11],inactive
same,Potency,[14],66.8 µM (active)
Cc1c(C(=O)O)c(O)cc2c1C(=O)c1c(O)c([C@H]3O[C@H](CO)[C@@H](O)[C@H](O)[C@H]3O)c(O)c(O)c1C2=O,"activity change, negative = cytotoxicity",[5],-80.4% (active)
same,Potency,[6],31.6 µM (active)
same,outcome,[1],inactive
same,Potency,[2],inactive
same,Potency,[18],inactive
same,Potency,[16],inactive
same,max response,[3],28.9%
same,outcome,[10],inactive
same,Potency,[11],inactive
same,Potency,[12],inactive
same,Potency,[13],inactive
